# High-throughput results as filed in PubChem BioAssay.
# SSB-PriA inh: K. pneumoniae PriA-SSBct interaction inhibition | AlphaScreen SSBct-PriA binding, biotinylated peptide | inhibition, % at 33 µM | actives 0.6% (n = 430,000) | AID 1272365; in the data active means inhibition mostly above about 37%, no sharp cut-off; inactive means mostly below about 20%;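 further: plate controls were negative control peptide for no effect and reference peptide for full effect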
# ugtP null kill: compounds lethal to S. aureus RN4220 ugtP deletion mutant | actives 0.54% (n = 330,000) | OD600 growth, 16 h | growth inhibition, % (test concentration not listed) | AID 1259309; in the data active means growth inhibition above about 68%;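 further: plate controls were untreated wells for no effect and antibiotic for full effect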
# BJeLR viability: BJeLR cell viability loss. BJeLR (HRASV12) viability, CellTiter-Glo ATP luminescence, 48 h. inhibition, % (concentration not given with the values). actives 0.17% (n = 300,000). AID 1554; in the data active means inhibition above about 50%
# MazEF act: activators of E. coli MazEF toxin-antitoxin RNase; activation, % at 20 µM; P0AE70; AID 504720; actives 0.32% (n = 350,000); FAM/BHQ RNA-DNA oligo cleavage fluorescence, 5 h; in the data active means activation above about 50%
# Target sequence (P0AE70 whole entry, looked up): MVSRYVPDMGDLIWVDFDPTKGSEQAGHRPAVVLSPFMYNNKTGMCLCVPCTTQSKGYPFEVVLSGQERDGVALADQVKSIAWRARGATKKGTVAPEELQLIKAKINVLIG
# RN4220 kill: kills Staphylococcus aureus RN4220; actives 0.33% (n = 330,000); inhibition, % (test concentration not listed); S. aureus RN4220 growth, OD600, 16 h; AID 1259311; in the data active means inhibition above about 85%;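 further: plate controls were untreated cells for no effect and reference antibiotic for full effect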
# An asterisk follows results filed as active; . = no result given; + = active, no number. An excerpt weighted towards active compounds, which were near 1.2% of everything screened.
SMILES,SSB-PriA inh,ugtP null kill,BJeLR viability,MazEF act,RN4220 kill
COc1ccc(C=Nn2c(SC)nnc2-c2ccccc2)cc1C,4.0,-17.0,.,.,-0.8
COc1cccc(C2(O)CCN(C(=O)C(C)C)CC2)c1,-10.2,2.5,0.0,12.6,2.3
CNc1sc(C(=O)c2cccs2)c(N)c1-c1nc2ccccc2s1,52.5*,3.2,0.6,9.4,-1.2
Cc1ccc(Cn2cccc(-c3nc4ccccc4s3)c2=O)cc1,-33.3,2.6,-1.5,74.4*,-1.3
CCSc1nnc(NC(=O)CN2C(=O)N(C)C3(CCCCC3)C2=O)s1,-4.5,1.1,.,5.5,2.3
CCn1ccc(C(=O)Nc2nnc(-c3cc(OC)c(OC)c(OC)c3)o2)n1,10.0,.,.,.,.
O=C(CSc1nc(-c2ccccc2)c2ccccc2n1)Nc1ccc(F)cc1F,-1.0,.,.,.,.
Nc1nc(N)nc(-c2ccccn2)n1,78.2*,-1.1,0.4,5.9,5.8
Cc1ccc(COc2ccc(Br)cc2C=NO)cc1,-4.9,99.9*,.,.,-9.3
Cc1ccccc1CSc1nnc(-c2ccccn2)n1C,-13.2,5.3,9.1,8.9,5.1
CSc1ccccc1OCc1cc(C(=O)N2CCN(c3ccccc3)CC2C)no1 (stereo unspecified),-11.4,-11.6,2.4,-8.8,2.3
CCN1/C(=C2\C(=O)N(c3ccccc3)N=C2C)C=Cc2cc(C)ccc21,-0.8,4.0,0.6,4.2,3.3
C=CCn1c(=O)c(C(=O)Nc2cccnc2)c(O)c2ccccc21,-10.6,61.2,-1.8,4.5,98.8*
O=[N+]([O-])c1ccc(C(Nc2nccs2)c2ccc3cccnc3c2O)cc1 (stereo unspecified),77.0,.,.,.,.
CC1(C)CC(=O)C2=C(C1)c1c(ccc3ccccc13)NC2c1cc([N+](=O)[O-])cc([N+](=O)[O-])c1O (stereo unspecified),18.7,89.5*,-7.5,6.4,95.1*
O=C(Nc1nc(-c2ccc(Cl)s2)cs1)c1ccc(C(=O)c2ccccc2)cc1,4.0,.,.,.,.
Cc1ccc(S(=O)(=O)N2CCN(C(=O)COC(=O)COc3ccc(Br)cc3)CC2)c(C)c1,-1.6,-3.9,.,0.6,-3.9
O=c1c(Cl)c(N2CCCCC2)cnn1-c1nc2ccccc2[nH]1,-4.7,0.0,24.8,6.8,3.3
CCC(C)(C)NC(=O)C(c1ccc(O)cc1)N(CCOC)C(=O)CCC(=O)Nc1nccs1 (stereo unspecified),-9.8,6.1,-1.2,234.6*,1.3
C=CCn1c(C)cc(C(=O)COC(=O)/C=C/c2cccc(OC)c2)c1C,5.0,5.6,3.0,5.4,1.7
CC(Sc1nc2cc([N+](=O)[O-])ccc2n1-c1ccc(F)cc1)C(=O)NCc1ccc2c(c1)OCO2 (stereo unspecified),25.1,2.2,9.1,7.8,-4.8
CC(C)c1ccc(-c2nnn(Cc3nc4ccccc4s3)n2)cc1,-21.5,85.0*,-2.0,-2.6,1.1
CCN(CCCNC(=O)c1[nH]c(C)c(C(C)=O)c1C)c1cccc(C)c1,40.1*,-0.5,0.5,-0.2,0.2
CCCCCC(=O)NC(=S)Nc1ccc(N2CCOCC2)cc1,-11.3,91.1*,3.8,-11.5,1.0
O=C(Cc1ccc(-c2ccccc2)cc1)NCc1ccccc1,3.5,-1.5,63.7*,0.2,-5.2
SMILES,SSB-PriA inh,ugtP null kill,BJeLR viability,MazEF act,RN4220 kill
O=c1c(O)c(-c2ccc(O)c(O)c2)oc2cc(O)ccc12,-5.4,.,.,57.8*,.
NC(=NO)c1nc(N2CCCCC2)nc(N2CCCCC2)n1,-10.9,3.5,.,.,-0.5
Oc1c(CN2CCOCC2)cc(CN2CCOCC2)cc1CN1CCOCC1,-5.6,1.0,.,2.7,0.8
O=C(CSc1cccc2cccnc12)N1CCCC1,79.0*,8.2,-6.0,6.5,4.5
Cc1ccc(-c2nnc(SCC(=O)N3CCN(c4ccccc4)CC3)o2)cc1,-6.4,-0.4,8.7,4.3,0.2
CN1C2CCC1/C(=C/c1cccn1C)C(=O)/C2=C\c1cccn1C,39.7,-3.3,6.6,+,-0.1
O=C(NCc1ccccn1)C1CCCN(S(=O)(=O)c2ccccc2)C1 (stereo unspecified),-1.9,1.5,5.2,-4.8,3.5
CCCCCCC[N+](CC)(CC)CCCCc1ccc(Cl)cc1,-7.0,100.3*,.,2.4,94.5*
CSc1ccc(COC(=O)c2cc([N+](=O)[O-])ccc2N2CCOCC2)cc1,19.4,-3.2,55.8*,-3.8,6.5
Cc1ccccc1COC(=O)c1cc([N+](=O)[O-])ccc1N1CCOCC1,-3.5,3.7,2.8,2.4,2.9
Cc1ccc(S(=O)(=O)N2CCCCC2C(=O)Nc2nc(-c3ccccn3)cs2)cc1 (stereo unspecified),65.5*,.,.,.,.
CCCC(=O)NC(=S)Nc1ccc(N2CCN(C(=O)c3cccs3)CC2)cc1,-5.2,+,5.4,-8.1,96.6
Cc1nc(C)c(C(=O)Nc2nc(-c3ccccn3)cs2)s1,157.0*,.,.,.,.
Cc1ccn(-c2ccc(Nc3ccc(NC(=O)c4ccco4)cc3)nn2)n1,55.0*,.,.,.,.
CCOC(=O)c1c(NC(=O)CSc2nnc(Cc3ccccc3)o2)sc(C)c1C,-21.9,97.8*,-0.9,5.3,19.3
Cc1ccccc1CSc1nccn1-c1ccccc1,49.5*,4.7,-2.1,2.0,5.2
COc1cc(NC(=O)COc2cc(C)nc(N3CCCCCC3)n2)cc(OC)c1OC,1.0,.,.,.,.
ON=Cc1cc(Br)cc(Br)c1OCc1ccccc1,-13.9,90.6*,.,.,-12.1
O=C(N=c1ccn(-c2nc3ccccc3nc2NS(=O)(=O)c2ccc(Cl)cc2)cc1)c1cccs1,-20.3,3.7,11.8,92.2*,-3.0
CCCCCCCC(=O)NNC(=O)c1c(O)c2ccccc2[nH]c1=O,-9.0,3.3,8.4,-6.0,3.3
O=C(Nc1cnc(-n2ccnc2)nc1)Nc1ccccc1F,-18.0,.,.,.,.
O=[N+]([O-])c1ccc(O)c(-c2nc(-c3ccccc3)c(-c3cccs3)[nH]2)c1,-7.6,84.9*,14.6,-2.8,87.5*
CCOC(=O)C1=CN(Cc2cccc(F)c2)S(=O)(=O)N(C)C1c1ccc2ccccc2c1 (stereo unspecified),5.2,2.6,.,50.0*,3.7
O=C(/C=C/c1ccc(F)cc1)c1cc(Br)ccc1O,-50.6,2.2,3.1,3.1,-0.7
COc1ccc(C(=O)NC(=S)Nc2cccnc2Cl)cc1,-1.0,.,.,.,.
Oc1c(Cl)cc(CN2CCOCC2)c2cccnc12,114.8*,10.2,.,3.3,1.4
O=[N+]([O-])c1ccc(O)c(C=NNC(=S)Nc2ccc(Cl)cc2Cl)c1,12.4,99.8*,.,.,83.0
